The nature of this experiment: NCI Yeast Anticancer Drug Screen. Data for the rad52 strain (AID 147).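 Also: 0% = growth of vehicle-treated control cultures.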 Conditions: S. cerevisiae rad52 mutant growth inhibition, active compounds read high. On the procedure: Growth inhibition of yeast strains with defined genetic alterations is measured as a screen for potential anti-cancer activity. Selected strains with alterations in DNA damage repair or cell cycle control were exposed to compounds and growth inhibition was measured relative to vehicle treated controls. The strain used in this assay is rad52

Structures are written as SMILES. Where “and” joins values, the source holds several entries; their conditions need not be identical. Equal values may be shown once. Compounds without any hit were thinned out: in the full panel of roughly 79,000, 15% have a hit. A number with no mark means an inactive call. Calls of active or inactive are those of the source. Rule as the data show it: active = growth inhibition above about 70%; inactive = the rest.

Consider `CCC(=O)OC1CCn2c1nc1c2C(=O)C(C)=C(N2CC2)C1=O` (stereo not given), for which the growth inhibition is, setting by setting: (at 1.2 µM) -5%; (at 3.7 µM) 26%; (at 11.0 µM) 17%; (at 33.0 µM) 41%; (at 100.0 µM) 82% (active).
In the case of `COC(=O)C1=C(C(=O)OC)SC2(S1)C(C(=O)OC)=C(C(=O)OC)Sc1c2ssc1=O`, the growth inhibition runs as follows: (at 1.2 µM) 55%; (at 3.7 µM) 72% (active); (at 11.0 µM) 93% (active); (at 33.0 µM) 98% (active); (at 100.0 µM) 89% (active).
For `COC(=O)C1c2cc3c(c(O)c2C(O)CC1(C)O)C(=O)c1c(O)cc2c(c1C3=O)OC1OC2(C)C(O)C(N(C)C)C1O` (stereo not given), the growth inhibition runs as follows: (at 1.2 µM) 0%; (at 3.7 µM) 16%; (at 11.0 µM) 50%; (at 33.0 µM) 85% (active); (at 100.0 µM) 93% (active).
In the case of `CCC1(OC(=O)CN)C(=O)OCc2c1cc1n(c2=O)Cc2cc3ccccc3nc2-1` (stereo not given), the growth inhibition is, setting by setting: (at 1.2 µM) 93% (active); (at 3.7 µM) 95% (active); (at 11.0 µM) 96% (active); (at 33.0 µM) 97% (active); (at 100.0 µM) 97% (active).
`O=C(NNC(=O)OCC(Cl)(Cl)Cl)OCC(Cl)(Cl)Cl`: the growth inhibition runs as follows: (at 1.2 µM) 0%; (at 3.7 µM) 0%; (at 11.0 µM) 2%; (at 33.0 µM) 2%; (at 100.0 µM) 31%.
Regarding `COc1cc(C2c3cc4c(cc3[C@@H](Nc3ccc(N)cc3)C3COC(=O)[C@H]23)OCO4)cc(OC)c1O` (stereo not given in full), the growth inhibition was 92% (active) (at 1.2 µM); 92% (active) (at 3.7 µM); 95% (active) (at 11.0 µM); 92% (active) (at 33.0 µM); 87% (active) (at 100.0 µM).
Consider `CCNC(=O)OCC1C2=C(C(=O)C(C)=C(N)C2=O)N2CC3C(N3C)C12OC` (stereo not given), for which the growth inhibition (at 1.2 µM) was 4%; the growth inhibition (at 3.7 µM) was 25%; the growth inhibition (at 11.0 µM) was 25%; the growth inhibition (at 33.0 µM) was 63%; the growth inhibition (at 100.0 µM) was 81% (active).
Take `COc1ccc([N+]2=NC(c3ccc([N+](=O)[O-])cc3)=NN(c3ccccc3)C2)cc1`: the growth inhibition runs as follows: (at 1.2 µM) -3% and -1%; (at 3.7 µM) -1% and 1%; (at 11.0 µM) 1% and 2%; (at 33.0 µM) 37% and 12%; (at 100.0 µM) 91% (active).

For the origin of these results see PubChem BioAssay (NCI).
